Structures are written as SMILES. Among all 2,400 compounds or so, about 360 (15%) were called active. Roughly 5% stayed inconclusive and do not appear here.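 The calls were made as follows: active = falling-signal curve with half-maximal concentration at or below ten times the top tested dose; inconclusive = flat fit at 30 to 70% inhibition, or poor fit; inactive = signal rise, flat within 30%, or potency beyond limit.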 Only a sample is shown. Results with a measured potency or affinity are listed apart.

This assay can be described thus: Tet-On RFP internal-standard readout, HSF1 screen, dose response, cell-based, NIH3T3 R4, HSE-GFP and Tet-On RFP, cherry-pick, set 3 (AID 493085).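 Also: cells heat shocked 2 h at 42 °C with doxycycline to induce reporters.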 As to conditions: NIH3T3 R4 HSE-GFP/Tet-RFP reporter, fluorescence, 48 h; series mostly up to 19.5 µM.
In the case of `CC1C(=O)C(C)C(c2ccco2)NC1c1ccco1` (centres undefined), the result was inactive.
For `Nc1nc2n(c1C(=O)c1ccccc1)CCC2`, the molecule was called inactive.
As for `COc1ccc(N2CCN(CC(O)COCCOc3ccc(Br)cc3)CC2)cc1` (centres undefined), the molecule was called inactive.
The same measure for `CC(C)(C)c1ccc(-c2nnc3sc(-c4ccccn4)nn23)cc1`: “inactive”; for `Cn1c(C(=O)O)c(CC(=O)Nc2ccc3c(c2)OCCO3)c2ccccc21`: “inactive”.
The same measure for `CCCS(=O)(=O)N1CCCC(C(=O)N2CCC(Cc3ccccc3)CC2)C1` (centres undefined): “inactive”; for `CC(=O)Nc1ccc(-c2nnn(CC(=O)Nc3ccc4c(c3)OCO4)n2)cc1Cl`: “inactive”; for `O=C1Cc2ccccc2C(=O)N1c1cccc(Cl)c1`: “inactive”.
For `CC(C)CNC(=O)C1CCN(Cc2ccc(OCc3ccccc3)cc2)CC1`, the result was inactive.
Turning to `CN(CC(=O)Nc1cccc(F)c1)CC(=O)Nc1cccc(S(N)(=O)=O)c1`, the result was inactive.
`COc1cc(NC(=O)c2cc3cccc(OC)c3o2)cc(C(=O)Nc2cccc(C(F)(F)F)c2)c1`: the molecule was classed as inactive.
Regarding `COc1ccc(S(=O)(=O)Nc2ccccc2C(=O)N2CCOCC2)cc1Cl`, the result was inactive.
The result for `COc1ccc(CN(C)C(=O)c2cc(S(=O)(=O)N3CCOCC3)ccc2N2CCCC2)cc1` reads “inactive”; that for `Cc1noc(NS(=O)(=O)c2ccc(N3Cc4ccccc4C3=O)cc2)c1C`, “inactive”; that for `CCCCN1C=CC(=C2C(=O)c3ccccc3C2=O)C=C1`, “inactive”.
The same measure for `Fc1ccccc1NC(=S)Nc1ccc(CN2CCOCC2)cc1`: “inactive”; for `COC(=O)C1CCN(C(=O)c2sc3nc(-c4ccccc4)cn3c2C)CC1`: “inactive”.
On to `CCOC(=O)c1sc2nc3c(cc2c1N)COC(C(C)C)C3` (centres undefined), for which the outcome was inactive.
The same measure for `CCCn1c(SCC(=O)c2c(C)[nH]c(C)c2C(=O)OCC)nc2ccccc21`: “inactive”; for `CCOC(=O)c1n[nH]c(=O)c2ccccc12`: “inactive”.
With `Cc1cccc(Nc2nc(-c3ccc4c(c3)OCCO4)cs2)c1`, the call was inactive.
The result for `COc1cccc(-n2nnc3c(=O)n(Cc4ccccc4Cl)cnc32)c1` reads “inactive”.
The same measure for `Nc1nc(Cl)nc(N(c2ccccc2)c2ccccc2)n1`: “inactive”.
The result for `CCOC(=O)Cn1c(CCC(=O)O)ccc1-c1ccc(F)cc1` reads “inactive”; that for `COc1ccc(S(=O)(=O)/C(C#N)=C/Nc2cccc(OC)c2)cc1`, “inactive”.
With `O=S(=O)(Nc1ccncc1)c1ccc(Cl)cc1`, the outcome was inactive.
The result for `NC(=O)c1nsc(C(=O)N(c2cccc(F)c2)C(C(=O)NC2CCCC2)c2ccco2)c1N` (centres undefined) reads “inactive”; that for `COc1ccc(C(=O)N2CCN=C2SCc2cccnc2)cc1OC`, “inactive”; that for `CCN(C(=O)c1ccc2c(SCC(=O)O)c3c(nc2c1)CCC3)c1cc(Cl)ccc1OC`, “inactive”.
For the molecule `CC(/C=N\NC(=O)c1cc(C)oc1C)=C\c1ccccc1`, the molecule was classed as inactive.
The same measure for `CCN(CC)C(=O)COC(=O)c1ccc(C)c(NC(=O)c2ccco2)c1`: “inactive”; for `CN1CCN(C(=O)/C(=C\c2cccs2)NC(=O)c2ccco2)CC1`: “inactive”.
The same measure for `Cc1ccc(N(Cc2cc3ccc(C)cc3[nH]c2=O)C(=O)c2cccs2)cc1`: “inactive”; for `CC1CCCN(c2ncnc3c2cnn3-c2ccc(Cl)cc2)C1` (centres undefined): “inactive”.
The same measure for `CCOC(=O)N1CCC(Nc2ncnc3c2cnn3-c2ccc(Cl)cc2)CC1`: “inactive”; for `c1ccc2c(Nc3nc(-c4ccncc4)nc4ccccc34)cccc2c1`: “inactive”.
For `COc1cc(CCCN2CCNC[C@@H]2Cc2ccc(O)cc2)cc(OC)c1OC`, the outcome was inactive.
For the molecule `O=C(COC(=O)c1ccccc1-n1cnnn1)c1ccc(F)cc1`, the call was inactive.
The same measure for `COc1cccc(-n2c(N)c(-c3nc4ccccc4[nH]3)sc2=S)c1`: “inactive”; for `COc1ccc(CC(=O)Nc2cc(C)on2)cc1`: “inactive”.
For `COc1ccc(/C=C/C(=O)NC(=S)NCCc2ccc(OC)c(OC)c2)cc1`, the molecule was classed as inactive.
The same measure for `COc1ccc(Nc2nc(Nc3ccc(OC)cc3)nc(-n3[nH]c(=O)c(C)c3C)n2)cc1`: “inactive”; for `COc1ccccc1C(O)(C(=O)N(NC(C)=O)c1ccccc1)c1ccccc1OC`: “inactive”; for `Cc1cccc(-c2nnc(NC(=O)c3cccs3)s2)c1`: “inactive”.
The same measure for `Cc1c(C(=O)Nc2ccc(F)cc2)sc2ncn(CC(=O)N3CCCCC3)c(=O)c12`: “inactive”.
The same measure for `O=C(Nc1cccc(S(=O)(=O)N2CCOCC2)c1)c1ccccn1`: “inactive”.
Consider `O=[N+]([O-])c1ccc(NCCOc2ccccc2Cl)nc1`, for which the molecule was classed as inactive.
The same measure for `O=[N+]([O-])c1cccc(-c2nnc(-c3ccccc3)o2)c1`: “inactive”.
Consider `O=C(c1cccs1)n1nc(-c2ccco2)nc1SCc1ccccc1`, for which the molecule was classed as inactive.
The result for `NNC(=O)c1ccc(O)cc1O` reads “inactive”; that for `COc1cc(=O)[nH]c(SCC(=O)Nc2nc3c(s2)CCCC3)n1`, “inactive”.
The same measure for `CN(C)CCNC(=O)c1cc2c(s1)-c1ccc(Cl)cc1SC2`: “inactive”; for `O=C(Nc1nncs1)c1ccc(F)c(S(=O)(=O)N2CCCCC2)c1`: “inactive”; for `O=C(Nc1nc(-c2cccs2)cs1)c1ccc(Cl)s1`: “inactive”.
With `Cc1ccc(-c2csc(NC(=O)c3ccc(S(=O)(=O)N4CCc5ccccc54)cc3)n2)cc1`, the call was inactive.
Regarding `CCCCC(=O)Nc1cccc(NC(=O)c2cccc(Br)c2)c1`, the outcome was inactive.
The result for `COc1cc2c(cc1OC)C(C(=O)NC1CC1)C1c3ccccc3CCN1C2=O` (centres undefined) reads “inactive”; that for `NC(=S)N/N=C/c1cc([N+](=O)[O-])ccc1OCCOc1ccccc1`, “inactive”; that for `CCC(C)c1ccc(OCc2ccc(C(=O)O)o2)cc1` (centres undefined), “inactive”.
Take `NS(=O)(=O)c1cccc(NC(=O)CNC(=O)CC23CC4CC(CC(C4)C2)C3)c1`: the call was inactive.
The result for `CCOc1ccccc1C(=O)Nc1ccc(NC(=O)c2ccccc2)cc1` reads “inactive”; that for `Cc1cc(C(=O)COC(=O)c2ccco2)c(C)n1Cc1ccco1`, “inactive”; that for `C=CCOc1ccn(C)c(=O)n1`, “inactive”.
Take `O=C1OC2(CCCCC2)OC(=O)C1=CNc1nccs1`: the molecule was classed as inactive.
The same measure for `Cc1ccc(C)c(N2CCN(CCN3CCCCC3)CC2)c1`: “inactive”; for `Oc1ccccc1-c1nnc(-c2ccc(C(F)(F)F)cc2)o1`: “inactive”.
For the molecule `COC(=O)C1=C(C)Nc2c(c(=O)n(C)c(=O)n2C)C1c1cccc(O)c1` (centres undefined), the call was inactive.
In the case of `CCC(=O)N1C(C(=O)N2CCCC2)CSC1c1ccc(OC)cc1` (centres undefined), the call was inactive.
The result for `CNC(=O)Cn1nc(C)c2ccccc2c1=O` reads “inactive”.
Regarding `O=C(CNC(=O)C12CC3CC(CC(C3)C1)C2)NCc1ccccc1`, the molecule was called inactive.
With `Cc1cc(C)cc(N(CC(=O)Nc2ccc(Br)cc2)S(=O)(=O)c2c(C)[nH]c(=O)[nH]c2=O)c1`, the outcome was inactive.
As for `CCOc1ccccc1Nc1nnc(SCc2nnc(-c3cc(OC)c(OC)c(OC)c3)o2)s1`, the molecule was called inactive.
The result for `COc1ccc(-n2c(-c3cccc(OC)c3)nc(=S)c3c2CCCC3)cc1` reads “inactive”.
The result for `COc1ccc(N2C(=O)C(C)(C)C2c2c(O)ccc3ccccc23)cc1` (centres undefined) reads “inactive”.

The record behind these values is PubChem BioAssay AID493085 (Broad Institute, 2011).
